SMILES strings stand for the structures. Records with an inconclusive call do not appear. Active and inactive are the calls of the source. The calls were made as follows: active = hit-call score of the fitted dose curve at least 0.9, where 1 is the maximum; inconclusive = response in the unintended direction; inactive = score below 0.9.

One may read the AC50 as the concentration giving half of the maximal activity seen.

Chain of human Peripheral-type Benzodiazepine Receptor (PBR), TSPO (gene 706) (P30536 whole entry, looked up): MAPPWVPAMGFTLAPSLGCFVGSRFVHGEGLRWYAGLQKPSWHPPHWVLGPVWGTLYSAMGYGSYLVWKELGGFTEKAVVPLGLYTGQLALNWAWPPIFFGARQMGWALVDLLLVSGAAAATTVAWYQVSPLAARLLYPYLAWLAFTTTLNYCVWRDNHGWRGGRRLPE
Chain of rat Thyrotropin Releasing Hormone Receptor (TRH), Trhr (gene 25570) (Q01717 whole entry, looked up): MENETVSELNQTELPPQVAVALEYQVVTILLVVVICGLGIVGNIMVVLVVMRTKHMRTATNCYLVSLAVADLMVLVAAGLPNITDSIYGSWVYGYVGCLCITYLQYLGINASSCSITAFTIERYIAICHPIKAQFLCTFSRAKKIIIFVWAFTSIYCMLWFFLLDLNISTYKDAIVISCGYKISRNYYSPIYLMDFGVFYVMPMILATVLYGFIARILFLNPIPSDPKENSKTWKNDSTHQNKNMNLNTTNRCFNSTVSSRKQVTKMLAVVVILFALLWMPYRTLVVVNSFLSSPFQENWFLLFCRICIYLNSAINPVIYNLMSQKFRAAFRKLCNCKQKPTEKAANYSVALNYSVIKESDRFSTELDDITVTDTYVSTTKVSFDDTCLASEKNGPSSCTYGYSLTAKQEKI

One test has as its target rat Thyrotropin Releasing Hormone Receptor (TRH), Trhr (gene 25570) (UniProt Q01717). In words: NVS_GPCR_rTRH: NovaScreen (NVS) G Protein-Coupled Receptor Assay for rat Thyrotropin Releasing Hormone Receptor (TRH) (AID 2283329).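 Also: hit means lower bound tracer signal versus DMSO baseline.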 The method in brief: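 Test compounds are screened at 25 uM in duplicate against radioligand binding in rat forebrain membranes, with active pairs followed up over a concentration range. Detection uses filter-based radiodetection after a 4 h exposure.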
Consider `CCC(CC)Nc1c([N+](=O)[O-])cc(C)c(C)c1[N+](=O)[O-]`, for which the compound was called inactive. For the compound `CCOC(=O)CC(SP(=O)(OC)OC)C(=O)OCC` (stereo not given), the compound was classed as inactive. Turning to `C#CC(C)(C)NC(=O)c1cc(Cl)cc(Cl)c1`, the compound was called inactive. As to `CCc1cnc(C2=NC(C)(C(C)C)C(=O)N2)c(C(=O)O)c1` (stereo not given), the result was inactive.

In a further test the target is human Peripheral-type Benzodiazepine Receptor (PBR), TSPO (gene 706) (UniProt P30536). In words: NVS_MP_hPBR: NovaScreen (NVS) Membrane Protein Assay for human Peripheral-type Benzodiazepine Receptor (PBR) (AID 2283331).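 Also: hits reduce radioligand binding relative to DMSO baseline.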 The method in brief:
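Human colonic cell membranes were incubated with test chemical for 1 hour; radioligand binding was measured by filter-based scintillation counting. Primary screen ran in duplicate at 25 uM, with actives followed in concentration series; loss of signal versus DMSO baseline.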
For `CCOP(=S)(OCC)Oc1ccc2c(C)c(Cl)c(=O)oc2c1`, the concentration at half-maximal activity (AC50) is 3.86 µM (active). As for `COP(=O)(NC(C)=O)SC` (stereo not given), the compound was called inactive. In the case of `CC1(C(=O)Nc2ccc(O)c(Cl)c2Cl)CCCCC1`, the AC50 was 1.78 µM (active). Regarding `C=C(C)[C@H]1Cc2c(ccc3c2O[C@@H]2COc4cc(OC)c(OC)cc4[C@@H]2C3=O)O1`, the compound was called inactive. Take `CCOP(=S)(OCC)Oc1ccc([N+](=O)[O-])cc1`: the call was inactive. Same read-out and setting: for `CCCCN(CC)c1c([N+](=O)[O-])cc(C(F)(F)F)cc1[N+](=O)[O-]` the value was “inactive”. On to `CNc1cnn(-c2cccc(C(F)(F)F)c2)c(=O)c1Cl`, for which the AC50 is 5.75 µM (active). Turning to `CCOP(=S)(OCC)Oc1cc(C)nc(C(C)C)n1`, the compound was called inactive. Take `CCc1cccc(CC)c1N(COC)C(=O)CCl`: the AC50 is 11.1 µM (active).

For the compound `CCCSP(=O)(OCC)Oc1ccc(Br)cc1Cl` (stereo not given), the AC50 was 3.16 µM (active).

On to `CCOP(=O)(OCC)Oc1cc(C)nc(C(C)C)n1`, for which the call was inactive.

In the case of `CC(C)[C@H](C(=O)O[C@H](C#N)c1cccc(Oc2ccccc2)c1)c1ccc(Cl)cc1`, the outcome was inactive.

`CCOP(=S)(OCC)SCCSCC`: the call was inactive. Consider `CNC(=O)ON=C(C)SC`, for which the call was inactive. On the same count and under the same terms, for `CCC(=NOC/C=C/Cl)C1=C(O)CC(C2CCOCC2)CC1=O` (stereo not given) the value was “inactive”.

With `CCCSP(=O)(OCC)SCCC`, the AC50 was 17.7 µM (active).

These data come from PubChem BioAssay (EPA / NIEHS).
